IP6K1 inh = inhibitors of human IP6K1. Q92551. IP6K1 kinase, ADP-Glo luminescence, 2 h; hits give low values. activity change, % (series mostly up to about 58 µM). actives 0.81% (n = 140,000); in the data active = activity change below about -25%; note: % is set by controls: 0 for no effect and ±100 for the full control effect
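ADP-Glo luminescence measures ADP made by human IP6K1 during a 2 h RT reaction with ATP/IP6 (mix at 1.3 mM/130 uM); top library doses 57.5 and 19.1 uM final.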
KDM5B inhibitor = blocks human KDM5B histone demethylase activity; Q9UGL1; KDM5B demethylase, FDH-coupled NADH fluorescence (FDH is formaldehyde dehydrogenase); Potency, µM (doses to about 57.7 µM), hits mostly inhibitors; actives 2.6% (n = 220,000); AID 1347165; active = well fitted inhibition curve with a large enough effect; inconclusive = small, poorly fitted or top-dose-only effect; inactive = no such curve, though single readings can be large or run the other way; note: potency is the fitted concentration of half-maximal effect; 0% is about no effect; nearly all actives have a fitted effect of over 70% in size
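Coupled FDH/NAD⁺ fluorescence readout. KDM5BΔAP 200 nM final; compound titration, 10 min RT preincubation; substrate mix 12.5 µM H3K4me3, 25 µM 2-OG, 50 µM Fe(II), 100 µM ascorbate, 0.25 mM NAD⁺, 0.25 U/mL FDH; ΔRFU over 30 min.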
Starred values were filed as active, the others as inactive; i = inactive; ? = inconclusive; nt = not tested or not shown; ! = a repeat was not active. Rows were chosen to be rich in hits. Some 2.8% of all compounds tested hit in one or more screens of this group.

SMILES	IP6K1 inh	KDM5B inhibitor
O=C(O)Cn1ccc2cc(OCC3CCN(C(=O)Cc4ccccc4)CC3)cnc21	-4	40µM*
COc1ccc(Cl)cc1-c1ccc2c(c1)C(=O)N1CCN(C(=O)c3ccc(N(C)C)cc3)C[C@@H]1C(=O)N2	0	32µM*
O=C(C1CCCN([S+](=O)([O-])c2cccs2)C1)N1CCC(N2CCOC2=O)CC1 (stereo not drawn)	16	nt
O=C(Nc1cc(I)ccc1C(F)(F)F)c1cc(Cl)ccc1Cl	nt	i
O=C(O)Cn1ccc2cc(OCC3CCN(C(=O)COc4ccccc4)CC3)cnc21	-8	35µM*
COc1cccc(-c2cc(C(=O)NC(C)C)c3cnn(C)c3n2)c1	0	nt
COC(=O)[C@@H]1Cc2nc[nH]c2CN1Cc1ccc(Cl)cc1	1	32µM*
CCOc1ccc(CNC(=O)Cn2c(=O)c3cccn3c3cccnc32)cc1	-3	?
Cc1ccccc1Oc1c(CCC(=O)NCC2CC2)c(C)nn1-c1ccc(F)cc1	15	i
COc1ccc(-c2ccc3ncc(Nc4ccnc(N5CCOCC5)c4)n3n2)cn1	-15	i
CCCn1cc(CNC(=O)c2ccc3c(c2)n(CC)c(=O)c2ccnn23)c(C)n1	27	22µM*
CC1(C(=O)NCc2cnccn2)CCc2cnc(Nc3ccccc3)nc21 (stereo not drawn)	4	i
COCc1ccc2c(c1)c(OC(C)(C)C(=O)N1CCOCC1)nn2Cc1cccc(OC)c1	0	?
O=C(CCc1ccccc1)N1CCC2(CC1)CN(c1ncccn1)CC2CO (stereo not drawn)	18	?
COc1ccccc1-c1ccnc(-c2nnc(C)n2CCN2CCOCC2)c1	-7	40µM*
O=C(c1ccccc1)N1CCCn2cc(-c3ccc4c(c3)OCO4)nc21	-6	?
COc1cccc(Nc2ccc3c(n2)C(C)(C(=O)NCCc2cnc[nH]2)CN(C)C3)c1 (stereo not drawn)	19	40µM*
Cc1csc(NC(=O)c2ccc3c(c2)OCCN(CCC(F)(F)F)C3)n1	2	35µM*
Cn1ncc2c(C(=O)Nc3ccccc3F)cc(-c3ccc(C(F)(F)F)cc3)nc21	-10	nt
CC(Cn1cncn1)NC(=O)c1ccc(S(=O)(=O)NCCO)cc1 (stereo not drawn)	9	i
CCCOc1nccnc1NC1CCN(C(=O)NCc2ccco2)CC1	-3	25µM*
OC1(CN2CCCCC2)CCN(Cc2ccc(Cl)cc2)C1 (stereo not drawn)	9	?
O=C(NC1CCNCC1)c1cc(C2CC2)nc2onc(C3CCNC3)c12 (stereo not drawn)	-1	79µM*
COc1ccc(CNC(=O)C2CCN(C(=O)c3ccc(-c4ccccc4OC)cc3)CC2)cc1	6	nt
CC(=O)N1CCN(c2ncccc2-c2cc(-c3ccccc3)nc3c(C)noc23)CC1	-12	35µM*
SMILES	IP6K1 inh	KDM5B inhibitor
COCCNC(=O)C1(C)CN(Cc2ccccc2)Cc2ccc(Nc3ccccc3)nc21 (stereo not drawn)	1	32µM*
O=[S+]1([O-])NC2(CCN(CC3CCCC3)CC2)COc2ccccc21	15	79µM*
O=C1CN(Cc2ccc(-c3cccs3)cc2)CCN1c1ccc(Cl)nn1	13	79µM*
CCC(C(=O)NCc1nnc2c(-c3nc(C(C)C)no3)cccn12)c1ccccc1 (stereo not drawn)	12	13µM*
CC1=C[C@@H](CNc2ccccn2)[C@H](C(C)C)C[C@H]1Cc1nnc(-c2cncn2C)o1	-4	35µM*
CCCCNC(=O)Cc1csc2nc(C)c(-c3cc(C)n(-c4ccc(C)cc4C)n3)c(=O)n12	2	?
CC1Oc2ccc(NC(=O)c3ccccc3)cc2CN(Cc2ccc(Cl)cc2)C1=O (stereo not drawn)	8	?
CS(=O)(=O)N[C@H]1C[C@H]2C(=O)Nc3ccc(-c4cccs4)cc3C(=O)N2C1	-13	40µM*
CN(C)C(=O)c1cnn2ncccc12	11	32µM*
O=C(NCC1CCCCC1)c1noc(-c2ccc[nH]c2=O)n1	5	i
COc1ccc(-c2cn3cc(C(=O)N(C)C)nc3s2)cc1	-6	nt
COCCn1c(SC(C)C(=O)c2cccc(Cl)c2)nnc1-c1ccc(Cl)cc1 (stereo not drawn)	nt	i
CCOc1ccccc1N1CCN(C(=O)CNC(=O)c2ccc(OC)c(OC)c2)CC1	nt	i
COc1ncccc1-c1cc2c(nc1OC)nc(CC1CC1)n2C	3	?
N#Cc1cccc(CN2CCc3nc(C(=O)NCc4ccncc4)oc3CC2)c1	1	?
CC(C)n1c(CNC(=O)C[C@H]2NC(=O)c3ccccc3NC2=O)nc2ccccc21	1	28µM*
COc1ccccc1Nc1ccnc(N2CCCC(C(=O)NCc3cccs3)C2)n1 (stereo not drawn)	-13	nt
COc1ccc(-c2cc3c(ccn3C)c(C(=O)NCc3cccnc3)n2)cc1OC	0	35µM*
O=C(CCc1ncc(-c2c(F)cccc2F)o1)Nc1ccccc1O	nt	i
N#C/C(=C\c1ccc(-c2cccc(C(=O)O)c2)o1)C(=O)N1CCOCC1	nt	i
CCOc1ccc(-c2nc3ccc(C)cc3c(C(=O)O)c2C)cc1	nt	i
Cc1cc(=O)n(CC(=O)Nc2ccc(Cl)cc2)c(N2CCC(C)CC2)n1	26	i
COC(=O)[C@@H]1Cc2nc[nH]c2CN1Cc1ccc(NC(C)=O)cc1	12	?
CCCN(Cc1ccccc1)C(=O)c1cccs1	nt	i
COc1ccccc1-c1nc(C(=O)N2CCOCC2)n2ccccc12	-11	89µM*
SMILES	IP6K1 inh	KDM5B inhibitor
Cn1cc(-c2cnc3[nH]cc(CC(=O)Nc4ccc(N5CCOCC5)cc4)c3c2)cn1	-18	?
O=C(C1CCCCN1Cc1ccc(-c2cccs2)cc1)N1CCCCC1 (stereo not drawn)	-18	nt
COc1ccc(-c2nnc([C@H]3CCN(C(=O)c4ccccc4)C3)o2)cc1	-7	i
c1cc(Cn2ccc3c(N4CCOCC4)nc(-c4cncnc4)cc32)ccn1	0	i
O=c1cc(N2CCOCC2)oc2c(NCC3CCOCC3)nccc12	-10	32µM*
Cc1cc(C(=O)N[C@H](C)c2c(-c3ccc(Cl)cc3)noc2C(=O)O)c(C)o1	-11	28µM*
CCc1nc(-c2c3n(c(=O)n(Cc4ccccc4F)c2=O)CCCC3)no1	0	i
CCCCNC(=O)Cc1csc2nc(C)c(-c3cc(C)n(-c4cccc(C)c4C)n3)c(=O)n12	-3	28µM*
COC1CCCN(c2ncccc2-c2cc(-c3ccccc3)nc3c(C)noc23)C1 (stereo not drawn)	1	40µM*
COc1cc(Nc2nc3ccccc3nc2NS(=O)(=O)c2cc(C)ccc2C)cc(OC)c1	nt	i
Cc1ccccc1NC(=O)CCc1ccnc(N2CCCC2)c1	8	28µM*
O=C(c1ccc2nnc(-c3ccc(Cl)cc3)n2c1)N1CCOCC1	8	nt
Cc1ccc2c(c1)C(Cc1nc3ccccc3c(=O)n1C)C(=O)N2Cc1ccccc1 (stereo not drawn)	nt	i
CCc1nccc(-c2c(-c3ccccc3)ncn2CCN2CCCCC2CO)n1 (stereo not drawn)	-1	?
CCC(C)c1ccc(NC(=O)CSc2nnc(-c3cc(-c4ccc(F)cc4)n[nH]3)n2N)cc1 (stereo not drawn)	nt	i
O=C1c2c(nc(CNCc3ccc4c(c3)OCO4)n2Cc2ccccc2)NCCN1CCOc1ccccc1	-14	?
O=C(CCS(=O)(=O)c1cc2c3c(c1)CCN3C(=O)CC2)N1CCN(c2ccccc2)CC1	nt	i
CC(=O)N1CCN(C(=O)C2CCCN(c3nc4ncccc4o3)C2)CC1 (stereo not drawn)	-8	?
COc1ccc(C)cc1Nc1nc(-c2cccc(Cl)c2)c2c(n1)-c1ccccc1OC2	-14	i
COc1ccc(C(=O)N2CCC3(CC2)NCCc2c3[nH]c3ccc(OC)cc23)c(OC)c1	3	?
O=C(NC1CCCC1)N1CCCN(c2nc3ncccc3o2)CC1	0	28µM*

Bioassay records deposited in PubChem BioAssay by National Center for Advancing Translational Sciences (NCATS).
